Measurements from PMC13083723 (Patterns, 2026).
In all, about 5,400 compounds went through this assay and about 190 (3.5%) showed an effect of 50% or more. What follows is part of a selection rich in strong results, with near analogues and random picks from the rest.

system: Vero-E6; assay: primary screen, phospholipidosis by LipidTOX staining; higher = more effect of the substance; settings: 10 µM
Method in brief: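 Drug-induced phospholipidosis detected with HCS LipidTOX Red reagent in Vero-E6 cells. Compounds tested at 10 μM, with amiodarone (10 μM) as positive control and DMSO (0.1 v/v %) as vehicle.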

| Compound | result_ITMP |
| --- | --- |
| C[C@]12CC[C@@H](O)C[C@@H]1CC[C@@H]1[C@@H]2CC[C@]2(C)C(c3ccccc3)=CC[C@@H]12 | -2.07% |
| C=CCCCCCCCCC(=O)[O-] | 1.9% |
| CN(C)CCC=C1c2ccccc2CCc2ccccc21 | 39.7% |
| C[C@@H]1CCCN1CCc1cc2cc(-c3ccc(C#N)cc3)ccc2o1 | 66.8% |
| N[C@@H](CSS(=O)(=O)[O-])C(=O)O | -1.62% |
| CCC(C)[C@H]1O[C@]2(C=C[C@@H]1C)C[C@@H]1C[C@@H](C/C=C(\C)[C@@H](OC3C[C@H](OC)C(O[C@H]4C[C@H](OC)[C@@H](O)[C@H](C)O4)[C@H](C)O3)[C@@H](C)/C=C/C=C3\CO[C@@H]4[C@H](O)C(C)=C[C@@H](C(=O)O1)[C@]34O)O2 (stereo partly shown) | -3.77% |
| CNCCC(Oc1ccc(C(F)(F)F)cc1)c1ccccc1 (stereo not shown) | 54.3% |
| C[C@@H]1CC[C@@]2(NC1)O[C@H]1C[C@H]3[C@@H]4CC=C5C[C@@H](O[C@@H]6O[C@H](CO)[C@@H](O[C@@H]7O[C@@H](C)[C@H](O)[C@@H](O)[C@H]7O)[C@H](O)[C@H]6O[C@@H]6O[C@@H](C)[C@H](O)[C@@H](O)[C@H]6O)CC[C@]5(C)[C@H]4CC[C@]3(C)[C@H]1[C@@H]2C | -0.25% |
| CC1(S(=O)(=O)[O-])CC(=O)c2ccccc2C1=O (stereo not shown) | -0.84% |
| CC(=O)O[C@H]1CC[C@@]2(C)C(=CCC3C2CC[C@]2(C)C(=O)CCC32)C1 (stereo partly shown) | 0.97% |
| Cc1c(Cl)cccc1S(=O)(=O)Nc1nc(NCCc2ccccc2)nc2c1CN(Cc1ccccc1)CC2 | -0.11% |
| Nc1ncnc2c1nc(Br)n2[C@@H]1O[C@@H]2COP(=O)([O-])O[C@H]2[C@H]1O | 15.8% |
| COc1ccc(CCNCC(O)COc2cccc(C)c2)cc1OC (stereo not shown) | 34.1% |
| CC(C)c1cnn2c(NCc3ccccc3)cc(NCCCCCCN)nc12 | 53.6% |
| CC1=C(/C=C/C(C)=C/C=C/C(C)=C/C(=O)O)C(C)(C)CCC1 [R4A_0003961_001 / SPE_K71879491] | 4.7% |
| CC1(C)S[C@@H]2[C@H](NC(=O)[C@H](NC(=O)N3CCN(S(C)(=O)=O)C3=O)c3ccccc3)C(=O)N2[C@H]1C(=O)[O-] | -2.91% |
| CN1CCN(C(=O)CN[C@@H]2C[C@H]2c2ccc(OCc3ccccc3)cc2)CC1 | 87.7% |
| N=C(N)Nc1ccc2[nH]c3c(c2c1)C[C@@]1(O)C2Cc4ccc(O)c5c4[C@@]1(CCN2CC1CC1)[C@H]3O5 | -0.46% |
| N[C@@H]1[C@H]2CN(c3nc4c(cc3F)c(=O)c(C(=O)O)cn4-c3ccc(F)cc3F)C[C@@H]12 | 0.39% |
| Cc1ccc(Cl)c(Nc2ccccc2C(=O)[O-])c1Cl | -2.49% |
| NC(=O)C1=CN([C@@H]2O[C@H](COP(=O)([O-])OP(=O)([O-])OC[C@H]3O[C@@H](n4cnc5c(N)ncnc54)[C@H](O)[C@@H]3O)[C@@H](O)[C@H]2O)C=CC1 | -10.8% |
| c1ccc(CCCN2CCN(CCOC(c3ccccc3)c3ccccc3)CC2)cc1 | 15% |
| COc1cccc2c1C(=O)c1c(O)c3c(c(O)c1C2=O)C[C@@](O)(C(=O)CO)C[C@@H]3OC1C[C@H](N2CCO[C@H](OC)C2)C(O)[C@H](C)O1 (stereo partly shown) | 0.2% |
| C=CCN1CC[C@@]2(C)c3cc(O)ccc3C[C@H]1[C@H]2C | -0.02% |
| Nc1nc(S)c2nc[nH]c2n1 | 26.6% |
| NC1CCN(c2cccc(Cl)n2)CC1 | 6.27% |

| Compound | result_ITMP |
| --- | --- |
| Cc1onc(-c2ccccc2)c1C(=O)NC1C(=O)N2[C@@H]1SC(C)(C)[C@@H]2C(=O)[O-] (stereo partly shown) | -4.06% |
| CC(C(=O)OC1CC2CCC(C1)N2C)c1ccc(Br)cc1 (stereo not shown) | 20.6% |
| O=C(CN1C2=NCCN2c2ccccc21)c1ccc(-c2ccccc2)cc1 | 53.9% |
| C[C@]12CC[C@H](O)CC1=CC[C@@H]1[C@@H]2CC[C@]2(C)C(c3cccnc3)=CC[C@@H]12 | -5.26% |
| Cc1onc(O)c1CC(N)C(=O)O (racemic) [R4A_0004356_001 / SPE_A34716233] | 0.42% |
| Oc1ncc(F)cn1 | -8.73% |
| CC(CN1c2ccccc2Sc2ccccc21)N(C)C (stereo not shown) | 55.4% |
| c1ccc(Cn2c(-c3ccc(OC[C@H](C4CCNCC4)n4c(-c5ccccc5)nc5ccccc54)cc3)nc3ccccc32)cc1 | 13.3% |
| c1ccc(CC(c2ccccc2)N2CCCCC2)cc1 (racemic) | 6.03% |
| CCCCC[C@H](O)/C=C/[C@@H]1[C@H]2C/C(=C/CCCC(=O)[O-])O[C@H]2C[C@H]1O | 0.37% |
| C=CC(=O)Nc1cccc(Oc2nc(Nc3ccc(N4CCN(C)CC4)cc3)nc3ccsc23)c1 | 37.8% |
| CC(=O)Nc1ccc(C(=O)NC(C)(C)C)cc1 | -9.36% |
| CC[C@@]1(C2O[C@@H](C3O[C@@](O)(CO)[C@H](C)C[C@@H]3C)C[C@@H]2C)CC[C@H]([C@]2(C)CCC3(C[C@H](O)[C@@H](C)[C@@H]([C@H](C)[C@@H](OC)[C@H](C)C(=O)[O-])O3)O2)O1 (stereo partly shown) | -2.43% |
| Cc1[nH]c2ccc(Cl)cc2c1C1=CCNCC1 | 96.8% |
| CN(C)CCNc1nc2cc(O)ccc2c2c1C(=O)c1ccccc1-2 | 76.7% |
| O=c1[n-]c(=O)n(Cl)c(=O)n1Cl | -11.2% |
| CCCCc1nc(Cl)c(C(=O)O)n1Cc1ccc(-c2ccccc2-c2nnn[nH]2)cc1 | -4.07% |
| CO[C@@]1(NC(=O)C(C(=O)[O-])c2ccc(O)cc2)C(=O)N2C(C(=O)[O-])=C(CSc3nnnn3C)CO[C@@H]21 (stereo partly shown) | -4.09% |
| c1ccc(CNc2nc(NCc3ccccc3)c3ccccc3n2)cc1 | 58.9% |
| C[C@@H]1N=C(N)NC(N(C)C)=N1 | -2.11% |
| CCCCCCCCCCCCCCCC=O | -3.07% |
| CCCCOc1c(C(=O)c2c(F)cc(C)cc2F)cnc2[nH]ncc12 | 7.58% |
| Cc1cc(CN2CCN(c3c(Br)cnc4[nH]c(-c5ccc(N6CCN(C)CC6)cc5)nc34)CC2)no1 | -0.42% |
| OC(c1cc(C(F)(F)F)nc2c(C(F)(F)F)cccc12)C1CCCCN1 (stereo not shown) | 50% |
| Oc1ccc2c3c1OC1C(O)CCC4(O)C(C2)N(CC2CCC2)CCC314 (stereo not shown) | 1.96% |
| CN(C)CCC=C1c2ccccc2C=Cc2ccccc21 | 71.1% |
